HCMV inh: human cytomegalovirus inhibition; HFF cells, HCMV-luciferase reporter, 72 h; active compounds read low; AID 1259415; activity change, negative = inhibition, % at 57.5 µM; 410,000 tested, 4.5% active; in the data active means activity change below about -60%; inconclusive means no clear call, values can overlap the other calls; inactive means above about -39%
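Human foreskin fibroblasts infected with luciferase-reporter HCMV at MOI 1 PFU/cell, compounds at two doses. Luciferase measured 72 h post infection; normalized to buffer-only basal and Salinomycin (10uM) controls.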
HCV inhibitor: HCV inhibition; Huh7.5.1 HCVcc-Cre infection, luciferase reporter, 44 h; Potency, µM (top dose mostly 41.8 µM), for inactives: at the top dose activity change, negative = inhibition, most hits filed as inhibitors; 340,000 tested, 3.4% active; AID 651820; further: potency means the concentration at half of the fitted maximal effect
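Antiviral activity was scored by luciferase reporter output from cells infected with HCVcc-Cre (~0.5 moi) in presence of compound, 44 h infection period, cells seeded 1,000/well 4 h prior.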
Pf growth 96h: inhibits malaria parasite growth, 96 h; P. falciparum luciferase reporter growth, 96 h; Potency, µM (doses to about 28.7 µM), without a hit: at the highest dose activity change, negative = inhibition, most hits filed as inhibitors; 320,000 tested, 6.9% active; AID 504834; further: potency means the concentration at half of the fitted maximal effect
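P. falciparum expressing integrated firefly luciferase grown in erythrocytes (2% hematocrit, 0.05% parasitemia final) with compounds for 96 hours at 37 C, 5% CO2. Growth inhibition read as loss of luminescence after adding luciferase detection reagent.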
Pf growth 48h: P. falciparum growth inhibition at 48 hours (one generation); P. falciparum luciferase growth in erythrocytes, 48 h; Potency, µM (doses to about 28.7 µM), for the others: top-dose activity change, negative = inhibition, hits mostly inhibitors; 310,000 tested, 5.9% active; AID 504832; further: potency means the concentration at half of the fitted maximal effect
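Luciferase-expressing P. falciparum in infected erythrocytes (2% hematocrit, 0.1% parasitemia final) in RPMI 1640/0.5% Albumax were exposed to compound for 48 hours at 37 C, 5% CO2; growth read as luminescence.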
Numbers without * were called inactive; u = inconclusive; x = no result given; ! = not confirmed by another sample; [ ] = another dose, or the depositor's remark. In the library only some 13% were active in any assay of this set; here they are far more common. Unless noted, the call rests on the fitted dose curve; in most records, active means well fitted inhibition curve with a large enough effect; inconclusive means small, poorly fitted or top-dose-only effect, or another doubt; inactive means no such curve, though single readings can be large or run the other way. On the % scale 0 is the no-effect control and ±100 the full control effect.

SMILES	HCMV inh	HCV inhibitor	Pf growth 96h	Pf growth 48h
O=C(Cn1ccc(=O)[nH]c1=O)c1ccc([N+](=O)[O-])o1	86.8	x	x	x
CCOC(=O)C1(CCCc2ccccc2)CCN(Cc2cn(CC)nc2C)CC1	u	11.2µM*	0.0%	u
CC(C)(C)c1nc(SCC(=O)NCc2ccco2)c2ccccc2n1	-88.4*	u	u	-7.0%
COc1cc(/C=C2\SC(=Nc3ccc(O)cc3)NC2=O)cc(OC)c1O	76.2	u	9.28µM*	3.7µM*
Cc1cn2c(=O)cc(COc3ccc(NC(=O)c4ccccc4C)cc3)nc2s1	1.1	x	x	x
COc1ccc(OC)c(-c2c3cc(O)c(=O)cc-3oc3cc(O)c(O)cc23)c1	x	-11.5%	31.9%	10.4µM*
COc1ccc(CNC(=O)Cc2c(C)c3cc4c(C)coc4c(C)c3oc2=O)cc1OC	1.5	x	x	x
CCCCCOc1ccc(NC(=O)Cn2c(-c3cncs3)nc3ccccc32)cc1	-63.9*	x	x	x
COc1ccccc1N(CC(O)COc1ccccc1C)S(=O)(=O)c1ccccc1 (stereo unspecified)	-6.1	15.4%	10.4µM*	u
Cc1c(C(=O)c2ccccc2)c2ccccc2n1C	-17.1	-24.7%	0.5%	-2.5%
CCCn1nc(C(=O)Nc2nnc(C3CC3)s2)c2ccccc2c1=O	-21.6	34.4%	u	-31.7%
CCOc1ccc(CNC(=O)NS(=O)(=O)c2ccc(OC)cc2)cc1	58.0	29.5%	2.94µM*	15.2%
CCCCN(C(=O)C1CCC(CNS(=O)(=O)c2cccc3nsnc23)CC1)c1ccccc1 (stereo unspecified)	-31.1	x	x	x
COc1cccc(CNC(=O)CN2C(=O)CCCc3ccccc32)c1OC	14.5	x	x	x
Cc1noc(-c2ccc(-c3noc(-c4ccccc4)n3)cc2)n1	49.9	x	x	x
CCc1ccc(C2CC(=O)Nc3c2c(=O)n(C)c2ncnn32)cc1 (stereo unspecified)	-5.6	x	x	x
Cc1cccc(C)c1OCC(=O)OC/C(O)=C(\C#N)c1nc2ccccc2[nH]1	u	25.4%	14.1%	34.9%
O=C(CCCN1C(=O)/C(=C\c2cccs2)SC1=S)Nc1ccc(O)cc1C(=O)O	-36.6	12.5%	u	4.6%
CCOc1ccccc1NC(=O)C(Cc1ccccc1)NS(=O)(=O)c1ccc2c(c1)oc(=O)n2C (stereo unspecified)	-0.3	x	x	x
NC(N)=Nc1ccc(N=C(N)N)cc1	37.5	-8.3%	8.28µM*	u
COc1cc(OC)c(C(=O)Nc2ccc(S(=O)(=O)N3CCCCC3)cc2)cc1OC	-35.0	-16.9%	14.7µM*	u
Cc1ccc(N=C2NC(=O)/C(=C/c3cccn3C)S2)c(C)c1	u	-27.4%	11.7µM*	u
CCOc1ccccc1Oc1cn[nH]c1-c1ccc(OCC(=O)NN)cc1O	53.2	u	13.1µM*	x
O=S(=O)(c1ccc2ccccc2c1)N1CCOCC1	4.1	9.7%	-14.3%	28.0%
COC(=O)[C@@]1(Cc2ccc(F)cc2)[C@H]2c3cc(C(=O)N4CCCC4)n(CCc4c[nH]c5ccc(OC)cc45)c3C[C@H]2CN1C(=O)c1ccccc1	0.0	-2.5%[8.37 µM]	1.04µM*	u
SMILES	HCMV inh	HCV inhibitor	Pf growth 96h	Pf growth 48h
CCCN(CC(=O)Nc1ccccc1C)C(=O)/C=C/c1ccc(OCC)c(OC)c1	1.5	u	u	9.28µM*
CC1=C(C(N)=O)C(c2cccc(Br)c2)n2nc(SCc3ccccc3)nc2N1 (stereo unspecified)	7.4	x	x	x
COC1OC2COC(c3ccccc3)OC2C(O)C1N (stereo unspecified)	-10.0	24.1%	x	x
CCCN(CC(=O)Nc1ccccc1OC)C(=O)Cn1[nH]c(=O)c2ccccc2c1=O	-3.6	-23.6%	-17.8%	-20.4%
CC(C)(C)c1ccc(C(=O)CCCSC2=C(C#N)C(c3ccco3)C3=C(CCCC3=O)N2)cc1 (stereo unspecified)	u	6.31µM*	19.5%	6.57µM*
OC1(C#Cc2c(-c3ccsc3)sc3ccccc23)CCCCC1	-11.4	x	x	x
CCSC1=NC2(CCN(C(=O)NC3CCCCC3)CC2)N=C1c1ccc(C)c(C)c1	-6.8	x	x	x
COc1ccc2c(c1)C(n1ccc3ccccc31)C(=O)N2Cc1ccc(C(C)C)cc1 (stereo unspecified)	18.0	x	x	x
Cc1nc2ccccc2n1CC(=O)NN	u	-8.8%	28.5%	5.9%
COc1cc(OC)c(N(C)S(=O)(=O)c2cccc(C(=O)NC3=NCCS3)c2)cc1Cl	32.2	u	u	10.4µM*
CCc1cccc(C)c1Nc1c(-c2ccc(SC)cc2)nc2sccn12	70.6	x	x	x
COc1ccc(NC(=O)C2(C)Cc3c(-c4ccc(NC(C)=O)cc4)ccnc3O2)cn1 (stereo unspecified)	-6.0	x	x	x
CCOc1cc(C(=O)N/N=C/C(Br)=C/c2ccccc2)cc(OCC)c1OCC	-76.2*	u	u	-19.0%
N#C/C(=C\c1ccc(Cl)cc1)C(=O)NC1CC1	36.3	-3.6%	x	x
O=C(CCCN1C(=O)/C(=C/c2cccs2)SC1=S)NNC(=O)c1ccccc1O	u	u	3.29µM*	8.8%
O=C(N/N=C/c1cc(Br)c(O)c(Br)c1O)c1cccnc1	4.7	u	-13.9%	10.4µM*
CCc1ccc(CNC(=O)CCN2C(=O)COc3ccccc32)cc1	-28.9	x	x	x
CCc1ccc2oc(C(=O)NCc3ccccc3)cc(=O)c2c1	-2.7	x	x	x
CCOC(=O)c1[nH]c2c(c1Cc1ccccc1)C(=O)CC(c1ccc(C(C)(C)C)cc1)C2 (stereo unspecified)	-37.7	x	x	x
CCn1c(=O)cc(OCC(=O)N2CCN(c3ccc(C)cc3)C(C)C2)c2ccccc21 (stereo unspecified)	-19.9	x	x	x
CC1CCCCC1NC(=O)c1ccc(S(=O)(=O)NNC(=O)c2ccncc2)cc1 (stereo unspecified)	19.1	2.8%	-11.4%	2.08µM*
Cc1ccsc1C(=O)OCC(=O)N(C)c1c(N)n(Cc2ccccc2)c(=O)[nH]c1=O	-29.5	0.8%	-8.3%	9.0%
COc1ccc(C2C(C(=O)N3CCC4(CC3)OCCO4)CC(=O)N2c2ccc(OC)cc2)cc1 (stereo unspecified)	x	21.0%	x	11.7µM*
CCCN(CCC)S(=O)(=O)c1ccc(C(=O)Nc2nnc(COC)o2)cc1	u	-2.8%	-1.0%	14.7µM*
CCN(C(=O)c1cn(CC(C)C)c(=O)c2cc(OC)c(OC)cc12)c1cc(OC)ccc1OC	-28.0	x	x	x
SMILES	HCMV inh	HCV inhibitor	Pf growth 96h	Pf growth 48h
Cn1c(N2CCN(c3ccccn3)CC2)nc2c1c(=O)n(Cc1ccccc1Cl)c(=O)n2C	73.5	19.3%	x	x
O=C1NC(Cc2ccc(O)cc2)c2nc3cc(F)c(F)cc3c(=O)n2-c2cc3ccccc3cc21 (stereo unspecified)	-19.0	x	x	x
CC(=O)c1ccc(OCCCC(=O)Nc2cc(S(=O)(=O)N(C)C)ccc2C)cc1	67.8	-15.5%	u	-1.4%
O=C(Nc1cc(-c2nc3ccccc3o2)ccc1Cl)c1ccc(N2CCCCC2)c([N+](=O)[O-])c1	64.6	x	x	x
CC(C)Cn1c(=O)c(C(=O)N/N=C/c2cccc(F)c2)c(O)c2ccccc21	u	20µM*	-7.7%	-2.5%
Cc1ccc2c(c1)c1c(c(=O)n(-c3cccc(Cl)c3)c(=O)n1C)n2C	34.0	x	x	x
